This is one part of a sample in which hits are shown more often than they occur.
CBX7 AlphaScr: CBX7 inhibition, primary AlphaScreen. O95931. AlphaScreen His6-CBX7 / biotin-H3K27me3 peptide binding; active compounds read low. normalised signal (fraction of DMSO) (concentration not given with the values). hit rate 1.1% among 66,000. AID 1224903; in the data active = normalised signal below about 0.5
Target sequence (O95931 whole entry, looked up): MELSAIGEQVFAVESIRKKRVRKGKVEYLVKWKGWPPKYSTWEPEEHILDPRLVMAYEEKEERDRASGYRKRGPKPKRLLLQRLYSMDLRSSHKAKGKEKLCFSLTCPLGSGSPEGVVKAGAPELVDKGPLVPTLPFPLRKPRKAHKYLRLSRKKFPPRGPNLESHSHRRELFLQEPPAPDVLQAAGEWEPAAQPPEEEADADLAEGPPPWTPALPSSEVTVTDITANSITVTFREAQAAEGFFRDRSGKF
* hit, by the source's call; ! = not active in a repeat.

SMILES	CBX7 AlphaScr
Cc1cc(=O)oc2c(CN3CCCC3)c(O)ccc12	1.1
CCOc1ccc(-c2nnc(Nc3ccc(O)cc3)c3ccccc23)cc1	1
CCOC(=O)c1cc(-c2ccccc2)n(-c2cccc(C(=O)Nc3cc(C)cc(C)c3)c2)c1C	0.9
Oc1ccccc1-c1nc(-c2ccc(F)cc2)c(-c2ccc(F)cc2)[nH]1	0.7
COc1ccc(CCNc2oc(COc3ccc(F)cc3)nc2C#N)cc1OC	0.55
Brc1ccc(Nc2nc(-c3ccc(I)cc3)cs2)cc1	0.71
O=C(Nc1nnc(-c2ccc(Cl)cc2Cl)s1)c1ccc(S(=O)(=O)N2CCCC2)cc1	1
CCOc1ccc(C2C(N3C(=O)c4ccccc4C3=O)C(=O)N2c2cccc(Cl)c2)cc1 (stereo unspecified)	0.99
Cc1sc2nc(Cc3ccccc3)nc(Nc3cccc(C(F)(F)F)c3)c2c1C	1.1
CC1CCN(S(=O)(=O)c2ccc3c(c2)N(CC(=O)NCc2cccnc2)C(=O)CO3)CC1	0.87
CCC(=O)N1CCc2cc(S(=O)(=O)NC(CC(C)C)C(=O)Nc3cccc(CC)c3)ccc21 (stereo unspecified)	0.97
CC(=O)Nc1nonc1-c1nc2ccccc2n1CC#N	1.1
CCOc1ccc(S(=O)(=O)NCCc2c(C)[nH]c3ccc(F)cc23)cc1	0.92
Brc1ccc(-c2csc(Nc3ccc4c(c3)OCO4)n2)cc1	0.35*!
CC(C)OCCCNC(=O)c1ccc2c(c1)N(Cc1ccc(Cl)cc1)CCS2	1
COc1cccc(CNS(=O)(=O)c2ccc3c(c2)CCC(=O)N3)c1	0.99
O=C1c2cccnc2C(Nc2ccc(F)c(Cl)c2)N1Cc1ccc(F)cc1 (stereo unspecified)	0.81
Cc1ccc(S(=O)(=O)c2nc(-c3ccccc3F)oc2N2CCCCC2)cc1	0.48*
COc1ccc(-c2nc3cc(C)ccn3c2Nc2ccccc2C)cc1	0.78
Cc1nc2ccc(C(=O)NCCCN(C)C)cc2nc1C	0.98
COC(=O)c1ccc(OCC(O)Cn2cnc3cc(C)c(C)cc32)cc1 (stereo unspecified)	0.87
CCCCN1CCCc2cc(CN(CCCN3CCOCC3)C(=O)Nc3ccccc3)ccc21	0.53
Cc1ccc2c(c1)c(Sc1ccccc1)c(CC(=O)NCCCO)n2C	0.99
CCOC(=O)c1c(-c2ccccc2)csc1NC(=O)c1ccc(F)cc1	1.1
Oc1ccc(-c2nc(-c3ccc(F)cc3)c(-c3ccc(F)cc3)[nH]2)cc1	1.2
SMILES	CBX7 AlphaScr
CCn1cnc2cc(NCc3ccc(C)cc3)ccc21	0.52
Cc1ccc(OCCn2cnc3cc(C)c(C)cc32)cc1	0.77
COc1cc(-c2nc(-c3ccc(C)c(C)c3)c(-c3ccc(C)c(C)c3)[nH]2)cc(OC)c1O	0.49*
Cc1ccc(OCCn2c(C3CC(=O)N(c4cccc(C)c4C)C3)nc3ccccc32)cc1 (stereo unspecified)	0.79
Cc1ccc(-c2noc(CCC(=O)Nc3cccc(Cl)c3)n2)cc1	1
CCOC(=O)C1CCN(C(C(=O)NC2CCCCC2)c2ccccc2)CC1 (stereo unspecified)	1.1
O=C(CN1CCCCC1)Nc1c2c(nc3ccccc13)CCCC2	0.9
O=C(NCCCn1ccnc1)C(=O)NCCc1ccccc1	1.2
CCOc1ccc(C2C(C(=O)Nc3ccccn3)=C(C)NC3=C2C(=O)CCC3)cc1 (stereo unspecified)	1
O=C(Nc1nnc(-c2ccc(F)cc2)o1)c1ccc(S(=O)(=O)N2CCOCC2)cc1	0.0037*
Cc1ccc2nc(-c3ccccn3)c(Nc3ccccc3)n2c1	0.11*
CCN(CCCNC(=O)c1csc2c1CCCCC2)Cc1ccccc1	1
COc1ccc(CNC(=O)c2cc3c(-c4cccc(OC)c4)nn(C)c3s2)cc1	1.1
CCCCN1C(=O)C(O)(CC(=O)c2ccc(C(C)C)cc2)c2cc(Br)ccc21 (stereo unspecified)	0.66
O=C(NCc1ccccn1)C(=O)Nc1ccc2c(c1)OCO2	0.99
O=C(NCCCn1ccnc1)C(O)(c1ccccc1)c1ccccc1	1
CC(Oc1ccccc1)C(=O)N1CC(=O)Nc2ccc(F)cc2C1c1ccc(F)cc1 (stereo unspecified)	0.87
Cc1sc2ncn(CC(=O)Nc3cccc(C(F)(F)F)c3)c(=O)c2c1C	1.1
Cc1ccc(Nc2c(-c3ccc(N4CCOCC4)cc3)nc3sccn23)cc1C	0.49*
Cc1ccc2nc(-c3ccccn3)c(Nc3ccc4c(c3)OCO4)n2c1	0.03*
CCOc1ccc(N2C(=O)c3ccccc3C2Nc2ccc(C)cc2)cc1 (stereo unspecified)	0.92
Cc1ccc(-c2noc(CN3CCN(c4ccc(F)cc4)CC3)n2)cc1	0.99
COC(=O)c1cn(-c2ccccc2)nc1-c1ccc(OC)cc1	1
Cc1oc(-c2cccc(Br)c2)nc1CN1CCC(C(=O)NCCc2ccccc2)CC1	0.85
COc1ccc(-c2csc(Nc3ccccc3OC)n2)cc1F	1
SMILES	CBX7 AlphaScr
O=C(Nc1nc(SCc2ccccc2Cl)ns1)c1ncn[nH]1	0.053*
CCC(C(=O)Nc1cccc(OC)c1)n1c(SCc2ccc(F)cc2)nc2ccncc21 (stereo unspecified)	0.92
Oc1ccc(Nc2nc3nonc3nc2Nc2ccc(O)cc2)cc1	0.84
Cc1ccc(OCCn2c(C3CC(=O)N(c4cc(C)ccc4C)C3)nc3ccccc32)cc1 (stereo unspecified)	0.49*
Cc1nc2c(C(=O)NC3CC3)cnn2c(C)c1Cc1cccc(Br)c1	1.1
COc1ccc(N2CCC(CNC(=O)Nc3ccccc3)C2)cc1 (stereo unspecified)	0.77
COc1ccc(N2CCN(C(c3cccs3)C(C)NS(=O)(=O)c3ccc(C)cc3)CC2)cc1 (stereo unspecified)	0.52
CCCCCCOc1ccc(C(=O)Nc2ccccn2)cc1	1.1
COc1ccc(CN2C(=O)c3cccnc3C2Nc2cc(Cl)c(OC)cc2OC)cc1 (stereo unspecified)	0.073*
Cc1ccc2c(c1)c1c(n2CC(O)CN2CCCCC2C)CCCC1 (stereo unspecified)	0.82
Cc1ccccc1Nc1c(-c2ccccn2)nc2cccc(C)n12	0.24*
COC(=O)c1c[nH]n2c(NC3CCCCC3)c(-c3ccc(OC)cc3)nc12	0.32*
CN(CC(=O)NCc1ccccc1Cl)S(=O)(=O)c1cnc[nH]1	1
COc1ccc(NC(=O)c2ccc3c(c2)C(=O)N(c2cccc(C)c2)C3=O)cc1	0.82
COC(=O)c1c[nH]n2c(NC3CCC(C)CC3)c(-c3cccc(F)c3)nc12 (stereo unspecified)	0.33*
COc1ccccc1CNC(=O)c1ccc2c(c1)ncn2-c1ccc(C)c(Cl)c1	0.86
COc1ccc(C(=O)Nc2cccc(-c3nc4ccccc4o3)c2)cc1OC	1.3
Cc1ccc2nc(-c3cccnc3)c(Nc3ccc4c(c3)OCCO4)n2c1	1
COc1ccc(NC2c3ncccc3C(=O)N2Cc2ccc(F)cc2)cc1 (stereo unspecified)	0.64
COc1cc(OC)cc(-c2nnc(NC(=O)c3ccc(S(=O)(=O)N(C)Cc4ccccc4)cc3)o2)c1	0.076*
Oc1ccccc1-c1nc(-c2ccccc2)c(-c2ccc(F)cc2)[nH]1	0.58
Cc1cccc(Nc2nc(-c3sc(N)nc3C)cs2)c1	0.48*
Cc1ccc(C)c(NC(=O)C2CCN(S(=O)(=O)c3ccccc3)CC2)c1	0.87

Bioassay records from PubChem.
